Compound activity from PubChem.
NS1 inh: inhibitors of influenza NS1 protein function; Potency, µM (titrated, usually from 46.1 µM), for inactives: at the top dose activity, positive = more growth; 0.4% of 270,000 active; AID 2326; calls by dose curve; note: potency is the fitted concentration of half-maximal effect; actives are rising curves; nearly all actives have a fitted effect of over 50% in size
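Compounds were scored for reversing the slow growth caused by influenza A NS1 in S. cerevisiae, measured by optical density at 600 nm. Assay medium contained 2% galactose at pH 6.0; NS1-free yeast of the same strain were the positive control.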
LmPK inh: blocks Leishmania mexicana pyruvate kinase activity | AID 1721 | Potency, µM (top dose mostly 57.5 µM), for inactives: top-dose activity change, negative = inhibition, usual class: inhibitors | purified LmPK, Kinase-Glo ATP luminescence, 1 h | Q27686 | 0.37% of 290,000 active; note: potency is the fitted concentration of half-maximal effect; % is set by controls: 0 for no effect and ±100 for the full control effect
Target sequence (Q27686 whole entry, looked up): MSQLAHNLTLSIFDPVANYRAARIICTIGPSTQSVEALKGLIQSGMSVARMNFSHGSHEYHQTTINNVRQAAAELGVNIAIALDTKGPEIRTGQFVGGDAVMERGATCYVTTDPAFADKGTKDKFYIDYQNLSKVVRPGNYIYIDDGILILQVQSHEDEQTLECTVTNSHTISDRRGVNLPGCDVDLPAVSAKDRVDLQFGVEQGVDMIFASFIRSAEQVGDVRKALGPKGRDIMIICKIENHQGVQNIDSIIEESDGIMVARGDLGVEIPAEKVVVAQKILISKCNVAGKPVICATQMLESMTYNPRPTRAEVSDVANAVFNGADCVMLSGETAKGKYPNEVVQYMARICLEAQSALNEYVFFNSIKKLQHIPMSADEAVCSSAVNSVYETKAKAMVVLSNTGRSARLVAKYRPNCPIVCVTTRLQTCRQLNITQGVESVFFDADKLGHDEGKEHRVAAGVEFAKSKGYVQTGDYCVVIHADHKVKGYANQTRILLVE
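Screened at intermediate enzyme activity to detect both inhibitors and activators: LmPK at 0.1 nM, with a 0.5 nM enzyme column as activation reference. PEP 0.5 mM, ADP 0.1 mM; ATP detected by luminescence after 1 h.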
SARS PLpro yeast: blocks SARS-CoV papain-like protease in a yeast assay | S. cerevisiae expressing SARS-CoV PLpro, growth rescue | Potency, µM (titrated, usually from 32.9 µM), inactives show at the highest dose activity, positive = growth rescue, most hits filed as activators | 0.19% of 330,000 active | AID 485353; calls by dose curve; note: potency is the fitted concentration of half-maximal effect; 0% is about no effect; nearly all actives have a fitted effect of over 55% in size
Shiga toxin inh: blocks Shiga toxin action in Vero cells | 9.2% of 290,000 active | inhibition, % at 38.7 µM | Vero cells, Shiga toxin protein synthesis inhibition reporter | AID 2315; in the data active = inhibition mostly above about 28%, no sharp cut-off; inactive = mostly below about 43%; note: 0% is about no effect
TbPYK inhibitor: inhibitors of Trypanosoma brucei pyruvate kinase. AID 624173. Q57TT1. 0.12% of 410,000 active. Potency, µM (highest dose often 76.8 µM), for the others: at the highest dose activity, negative = inhibition, usual class: inhibitors. TbPYK enzyme, Kinase-Glo Plus ATP luminescence, 45 min; note: potency is the fitted concentration of half-maximal effect; % is set by controls: 0 for no effect and ±100 for the full control effect; nearly all actives have a fitted effect of over 50% in size
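Quantitative HTS: titrated library compounds versus trypanosomal pyruvate kinase in TEA buffer (pH 7.2) containing KCl, MgCl2, BSA and Tween-20. Reactions were initiated with ADP, 130 uM final. Kinase-Glo Plus luminescence was read after 45 min at RT.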
Cycloheximide cs: counter-screen for Shiga toxin inhibitors: cycloheximide protein synthesis inhibition; cell reporter, cycloheximide protein synthesis inhibition counterscreen; max response, %; 12% of 300,000 active; AID 2314; in the data active = max response mostly above about 13%, no sharp cut-off; inactive = mostly below about 14%; note: read at 38.3 µM for the half of the compounds with a filed dose; 0% is about no effect
Starred values were filed as active, the others as inactive; ? = inconclusive; . = no result shown; [ ] = another dose, or the depositor's remark. This excerpt belongs to a sample that is enriched for hits. Unless noted, calls come from the whole dose curve; as a rule, active = well fitted curve in the direction sought with a large enough effect; inconclusive = small, poorly fitted or top-dose-only effect, or another doubt; inactive = no such curve, though single readings can be large; an effect the other way counts as inactive or inconclusive.

SMILES	NS1 inh	LmPK inh	SARS PLpro yeast	Shiga toxin inh	TbPYK inhibitor	Cycloheximide cs
COCCCNC(=O)CN(c1cc(C(F)(F)F)ccc1Cl)S(C)(=O)=O	9.2%	-4.3%	-0.3%	16.4	-4.5%	4.5
Cc1cccc(C)c1NC(=O)CN1C(=O)c2ccccc2Sc2ncccc21	.	.	.	.	2.4%	.
CCOC(=O)CCc1c(C)c2ccc(O)cc2oc1=O	-27.0%	5.0%	-4.6%	-1.4	1.0%	13.2*
O=C(NCCN1CCNCC1)c1ccccn1	-6.5%	-4.5%	14.3%	100.5*	7.9%	13.7
O=C(CCCCCCC(=O)NCc1ccccc1)NCc1ccccc1	12.7%	-0.4%	11.9%	-9.3	-18.6%	-0.8
NC(=O)c1c(NC(=O)c2ccc(F)cc2Cl)sc2c1CCC2	-12.3%	-0.6%	-2.7%	31.1*	0.1%	24.8*
CCN(CC)C(=O)c1sc2c(c1C)c(=O)n(CCc1ccccc1)c(=O)n2Cc1ccc(C)cc1	.	.	.	.	2.4%	.
BrC(=C\c1ccccc1)/C=N/N1CCN(Cc2ccccc2)CC1	-31.4%	6.7%	-17.5%	12.7	-2.6%	21.9*
O=C(Nc1nc2c(s1)CCCC2)c1cc(-c2ccccc2)nc2ccccc12	9.0%	1.9%	-21.3%	19.4	-8.7%	13.7*
COc1ccccc1C/C(N)=N/OC(=O)COc1cccc(C)c1C	2.0%	0.1%	-1.2%	1.8	-2.3%	14.9
Cc1c(CCC(=O)NCCCN2CCCC2=O)c(=O)oc2c(C)c(O)ccc12	3.4%	-1.0%	-7.7%	-0.4	0.9%	-0.6
CCc1ccc(OCC(=O)N(Cc2ccc(C)o2)C2CCS(=O)(=O)C2)cc1 (stereo not drawn)	.	.	.	.	-6.0%	.
N#Cc1nc(-c2cccs2)oc1NCC1CCCO1 (stereo not drawn)	-6.3%	-1.0%	-6.6%	11.2	-8.2%	9.3*
CCSc1nnc2c(n1)[nH]c1c(C)cccc12	-157.5%	9.2%	-18.3%	26.0	0.0%	19.1*
CC(C)c1ccc(N(CC(=O)NCCSC(C)(C)C)S(C)(=O)=O)cc1	0.7%	7.2%	1.0%	23.6	.	31.1*
O=C(c1ccco1)N1CCN(Cc2nc(-c3cccs3)no2)CC1	-5.7%	2.1%	1.3%	34.8*	-7.8%	11.0*
Cc1ccccc1C(=O)NCC(=O)N1CCN(c2ccccn2)CC1	.	.	-6.2%	.	-3.2%	.
c1csc(-c2nn3c(C4COc5ccccc5O4)nnc3s2)c1 (stereo not drawn)	-103.3%	5.4%	-18.9%	45.0*	-25.6%	36.1*
Cc1nc2nc(-c3ccc(Cl)cc3)[nH]n2c(=O)c1C	-1.6%	1.1%	-12.6%	37.7*	.	4.8
COCCNC(=S)N1CCN(c2nc(-c3ccc(F)cc3)cs2)CC1	19.7%	-2.7%	-0.9%	19.2	-7.9%	11.7*
Cc1c(O)ccc(/C(Cc2ccc3ccccc3n2)=N\N)c1O	1.1%	-10.0%	0.9%	67.8*	-3.0%	29.5*
COC(=O)CSc1nnc(-c2sc3ccccc3c2Cl)o1	-14.0%	-1.4%	-2.0%	-2.2	-7.6%	-0.5
O=C(NCC1CC1)Nc1cccc(Cl)c1	-6.5%	-2.3%	-3.7%	85.7*	4.5%	24.6*
O=C(COC(=O)c1ccc(F)cc1F)NCCC1=CCCCC1	.	.	-1.3%	.	2.1%	.
CCc1nc2nc(C)cc(Nc3cc(Cl)ccc3C)n2n1	.	.	.	.	-6.0%	.
SMILES	NS1 inh	LmPK inh	SARS PLpro yeast	Shiga toxin inh	TbPYK inhibitor	Cycloheximide cs
O=c1cc(-c2ccccc2)[nH]c2ccccc12	-67.3%	2.5%	-11.6%	6.7	-4.8%	-3.3
CSc1nnc(NC(=O)c2nc(S(=O)(=O)Cc3ccccc3F)ncc2Cl)s1	7.6%	7.3%	4.4%	35.7*	-5.7%	50.9*
O=C1C2C(C(=O)N1/N=C/c1cc([N+](=O)[O-])ccc1O)C1C=CC2C12CC2 (stereo not drawn)	-95.5%	1.1%	-27.4%	-8.4	0.3%	4.8
O=C(NC(=S)NC(CO)Cc1ccccc1)c1ccc(F)cc1 (stereo not drawn)	2.0%	-5.0%	-0.7%	50.6*	11.5%	18.8*
CCc1cc(/C(Cc2ccc3ccccc3n2)=N\O)c(O)cc1O	-131.8%	5.4%	-12.1%	37.3	-11.5%	-1.9
Cn1nnnc1SCc1ccc(C(=O)Nc2ccccc2F)cc1	-0.7%	-5.0%	2.0%	45.1*	-8.7%	32.5*
O=C(Nc1ccccc1OC(F)F)c1ccccc1	-13.1%	1.1%	-19.9%	-9.5	4.0%	9.7
Cc1ccc(O)c(CNc2cccc(C)n2)c1	8.4%	-6.6%	1.3%	24.1	-4.2%	11.5
CCCn1cnc2cc(NCc3ccc(Br)cc3)ccc21	-9.0%	5.4%	-2.1%	63.6*	-21.1%	29.3*
CCS(=O)(=O)c1nc2ccccc2n1CC(=O)Nc1ccccc1C(=O)OC	.	.	.	.	2.0%	.
COc1ccccc1NC(=O)Nc1ccc(NC(=O)c2ccccc2O)cc1	-4.7%	2.5%	-0.9%	14.1	-10.1%	7.8
